Test results as given in article PMC4336329 (PLoS ONE, 2015).
About 14,000 (4.5%) of roughly 310,000 compounds showed an effect of 50% or more. The effect is printed as a negative number. Shown is part of a subset that was picked to be rich in strong results.

Biological target: human ether-à-go-go-related gene (hERG) potassium channel (human, UniProt Q12809)
Experiment: primary screen, population patch clamp on CHO cells stably expressing hERG; higher = less effect of the substance
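Further: peak tail current of the secondary pulse compared with the same well before compound.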

Chain of human ether-à-go-go-related gene (hERG) potassium channel (Q12809 whole entry, looked up): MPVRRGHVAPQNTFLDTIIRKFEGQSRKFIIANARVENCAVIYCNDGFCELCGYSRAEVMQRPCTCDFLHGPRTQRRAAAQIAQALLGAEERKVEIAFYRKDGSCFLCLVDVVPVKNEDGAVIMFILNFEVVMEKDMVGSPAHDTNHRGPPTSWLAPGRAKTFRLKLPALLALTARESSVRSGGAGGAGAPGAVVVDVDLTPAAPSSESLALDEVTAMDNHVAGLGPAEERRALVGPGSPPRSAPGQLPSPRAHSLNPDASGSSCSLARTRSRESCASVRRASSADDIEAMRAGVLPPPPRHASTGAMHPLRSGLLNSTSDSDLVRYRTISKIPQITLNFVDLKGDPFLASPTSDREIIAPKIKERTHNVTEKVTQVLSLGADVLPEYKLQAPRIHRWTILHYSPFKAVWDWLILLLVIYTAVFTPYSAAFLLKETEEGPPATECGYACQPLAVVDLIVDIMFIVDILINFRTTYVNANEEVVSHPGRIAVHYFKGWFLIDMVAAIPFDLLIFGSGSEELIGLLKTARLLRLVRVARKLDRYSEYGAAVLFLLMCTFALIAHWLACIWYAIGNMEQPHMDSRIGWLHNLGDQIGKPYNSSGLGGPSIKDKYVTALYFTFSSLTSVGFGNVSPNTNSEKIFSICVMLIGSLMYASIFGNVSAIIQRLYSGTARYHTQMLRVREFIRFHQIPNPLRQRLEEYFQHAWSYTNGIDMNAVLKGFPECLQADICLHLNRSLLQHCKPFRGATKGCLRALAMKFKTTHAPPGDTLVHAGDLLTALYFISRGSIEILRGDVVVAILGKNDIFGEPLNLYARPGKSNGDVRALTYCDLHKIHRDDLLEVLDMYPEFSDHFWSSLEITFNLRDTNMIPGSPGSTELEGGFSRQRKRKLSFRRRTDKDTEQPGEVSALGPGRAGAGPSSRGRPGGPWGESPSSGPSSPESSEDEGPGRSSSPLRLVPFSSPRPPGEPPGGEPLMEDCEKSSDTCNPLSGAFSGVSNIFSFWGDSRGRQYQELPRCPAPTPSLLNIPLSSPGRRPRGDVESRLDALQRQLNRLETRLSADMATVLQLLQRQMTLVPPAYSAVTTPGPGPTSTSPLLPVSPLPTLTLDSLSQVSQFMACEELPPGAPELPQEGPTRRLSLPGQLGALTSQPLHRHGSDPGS

| SMILES | hERG current change (%, negative = inhibition) at 10uM [%] |
| --- | --- |
| Cc1cccc(OCCCC(=O)NNC(=O)c2ccc(F)cc2)c1 | -7.21 |
| NS(=O)(=O)c1ccc(CCNC(=O)CN2CCN(c3ccc(F)cc3)CC2)cc1 | -18.7 |
| CC(=O)NNC(=O)c1csc(Cc2c(Cl)sc3ccc(Cl)cc23)n1 | -19.6 |
| CCOc1ccc(C(C(=O)NC(C)(C)C)N(CCOC)C(=O)CCC(=O)Nc2ccccn2)cc1 (centres unmarked) | -5.95 |
| COc1cccc(CNC(=O)CCC2CCCN(C(=O)CCc3c(C)noc3C)C2)c1 (centres unmarked) | -2.56 |
| COC(=O)c1ccc(-c2noc(CN(Cc3nccn3C)C(C)C)n2)cc1 | -37 |
| Cc1nc2c(Br)c3nc(C(F)(F)F)[nH]c3c(Br)c2[nH]1 | -4.86 |
| CCO[C@@H]1OC(C(=O)NCc2ccccc2)=C[C@H](c2ccccc2)[C@H]1CCCO | -18.7 |
| Cl.NC(N)=NC(=O)c1nc(Cl)c(N)nc1N.O | -0.314 |
| Cc1cc(-c2nn(-c3ccccc3F)cc2CN(C)CC(O)CO)c(C)s1 (centres unmarked) | -22.3 |
| CCN1CCN(CCCOc2ccccc2-c2ccccc2)CC1.O=C(O)C(=O)O | -66.6 |
| COc1ccc(CCN2C(=O)CC(Cc3ccccc3)C2=O)cc1OC (centres unmarked) | -17.2 |
| C=CCCC(=O)Nc1nc(C)c(-c2csc(Nc3ccc(Cl)cc3)n2)s1 | 14.9 |
| c1ccc([C@H]2CN3C(=N2)Sc2ccccc23)cc1 | -19.2 |
| O=C(O)c1ccccc1C(=O)c1ccc(Oc2ccccc2)cc1 | 8.12 |
| COc1cccc(NC(=O)CN(C)C(=O)c2cc(S(=O)(=O)NCc3ccccc3)ccc2C)c1 | -71.1 |
| COc1ccc(C2C(C(=O)OCC(=O)Nc3ccc(C)cc3)CCC(=O)N2c2ccc(OC)cc2)cc1 (centres unmarked) | -62.4 |
| O=C1CC(c2ccco2)Cc2nc(N3CCc4ccccc4C3)ncc21 (centres unmarked) | -20.7 |
| COc1ccc(OCC(=O)Nc2ccccc2Cl)cc1 | 13.7 |
| C=CCNc1c2c(nc3ncnn13)CC(C)CC2 (centres unmarked) | -14.8 |
| O=C(N/N=C/c1cccc2ccccc12)c1ccccc1Cl | 8.63 |
| CCCCc1nnc(NC(=O)CSCc2cc(=O)n3cc(C)sc3n2)s1 | 5.31 |
| Cc1ccc(-c2nc(C3CCCN(S(=O)(=O)c4ccc(C)cc4)C3)no2)cc1 (centres unmarked) | 12.2 |
| O=c1c2[nH]c3ccccc3c2ncn1CCN1CCNCC1 | 4.97 |
| CN1CCN(S(=O)(=O)c2cccc(C(=O)Nc3cccc(S(N)(=O)=O)c3)c2)CC1 | 12.8 |
| O=C(NC1CC1)c1cc(-c2ccccn2)nc2ccccc12 | -29.5 |
| CCc1ccc(C(=O)c2cncc(Br)c2)cc1 | -18.3 |

| SMILES | hERG current change (%, negative = inhibition) at 10uM [%] |
| --- | --- |
| CCOC(=O)Cc1csc(NC(=O)C(NC(=O)C2CCC(C)CC2)C(C)C)n1 (centres unmarked) | 23.5 |
| O=C1CC(NS(=O)(=O)c2ccc3ccccc3c2)CN1c1ccccc1 (centres unmarked) | -0.798 |
| Cc1[nH]n(-c2ccccc2)c(=O)c1C=NCCc1ccccc1 | -12.7 |
| O=C(NCc1ccco1)C1CCN(C(=O)c2cc3sccc3n2Cc2ccc(Cl)cc2)CC1 | -64.8 |
| CCOc1ccccc1NC(=O)N1CCC(c2nc3ccccc3[nH]2)CC1 | -23.6 |
| Cc1ccc(CSCc2ccc(C(=O)O)o2)cc1 | 21.8 |
| CC(=O)N1CCN(c2ccccc2NC(=O)COc2cc(C)cc(C)c2)CC1 | -52.4 |
| CCCCC1=CC2=CC(=O)C(C)(OC(=O)CC)C(=O)C2=CN1CCc1ccccn1 (centres unmarked) | -4.43 |
| CN1CCc2nc(SCC(=O)Nc3cccc(F)c3)c(C#N)c(-c3cccs3)c2C1 | -62.3 |
| O=S(=O)(O)c1nc2ccccc2n1Cc1ccccc1 | -10.5 |
| COc1ccc(C(=O)N(C)CCCC2CCCC2)cc1OC1CCN(C(C)C)CC1 | -68.4 |
| CC(=O)c1cc(Cc2csc(C(C)=O)c2)cs1 | 2.75 |
| Cc1ccccc1-c1nc(C#N)c(NCc2ccco2)o1 | -57.2 |
| Clc1ccc(N2CCN(Cc3ccco3)CC2)cc1 | -14.2 |
| COc1cccc(NC(=S)N(CCCN2CCCC(C)C2)Cc2cccs2)c1 (centres unmarked) | -67.4 |
| COCCn1nnnc1C(c1ccc(OC)cc1OC)N1CCN(c2ccccc2F)CC1.Cl (centres unmarked) | -9.23 |
| CC(O)C[NH+]=c1cc(-c2ccccc2)oc2ccc(Cl)cc12.F[B-](F)(F)F (centres unmarked) | -69.4 |
| Cc1cc(C)c(C(=O)COC(=O)c2nn(C)c(=O)c3ccccc23)cc1C | -30.4 |
| O=c1oc2ccccc2c2c1nnn2CCO | 8.06 |
| CN(C)C1=NCCN1CC1CCCCCC1 | -3.28 |
| O=C(COc1ccccc1[N+](=O)[O-])N1CCC(Cc2ccccc2)CC1 | -16.1 |
| Fc1ccc(NC(=S)Nc2cccnc2)c(F)c1F | 20.1 |
| COc1ccc(CCNC2CCCCCC2)cc1 | -4.62 |
| O=C(Nc1ccccc1N1CCCC1)c1ccc(Cl)cc1Cl | 8.88 |
| CN(C)CCN(C(=O)c1ccccc1Cl)c1nc2c(Cl)cccc2s1.Cl | -34.1 |
| COc1cc2nc(C(C)(C)C)oc(=O)c2cc1OC | 10.6 |
| COc1cc2nc(CN3CCN(S(=O)(=O)c4ccc(Cl)cc4)CC3)[nH]c(=O)c2cc1OC | -58.2 |

| SMILES | hERG current change (%, negative = inhibition) at 10uM [%] |
| --- | --- |
| CCOC(=O)N1CCN(CC(O)COc2ccccc2C(C)C)CC1.Cl (centres unmarked) | -8.87 |
| Cn1c(CN2CCCC2)nc2cc(NC(=O)COc3ccc(Cl)cc3)ccc21 | -69.2 |
| Cc1nn(-c2ccccc2)c(Cl)c1C(=O)NCCCCNC(=O)c1c(C)nn(-c2ccccc2)c1Cl | -2.76 |
| CCSc1nnc(NC(=O)[C@@H](NC(=O)c2ccccc2F)C(C)C)s1 | -8.27 |
| N=c1n(CC(=O)c2ccc(Br)cc2)c2ccccc2n1Cc1ccccc1.[Br-] | -9.25 |
| O=C(CCN1CCOCC1)Nc1ccc(Br)cc1C(=O)c1ccccc1 | -19.6 |
| COc1cccc(N2CC(C(=O)N3CCC4(CC3)CC(=O)c3ccccc3O4)CC2=O)c1 (centres unmarked) | -53.5 |
| CN(C)S(=O)(=O)Nc1ccccn1 | 16.5 |
| Cc1ccc(C)c(NS(=O)(=O)c2cc(C(=O)NCC3CCCO3)ccc2C)c1 (centres unmarked) | -47.7 |
| CCOc1ccc2oc(-c3ccccc3)c(C(=O)N3CCN(C)CC3)c2c1 | -9.67 |
| CN(Cc1nc(-c2cnccn2)no1)Cc1n[nH]c2c1CCCCC2 | -0.424 |
| O=c1oc2c(-c3cccc(F)c3)cc(O)cc2s1 | 8.45 |
| COc1ccnc(Oc2ccc(F)cc2)c1C(=O)N/C=N/OCc1c(Cl)cccc1Cl | -5.9 |
| CCOC(=O)c1oc2ccc(CNC(C)(C)C)c(Cl)c2c1C.O=C(O)C(=O)O | -5.61 |
| c1ccc(CSc2nc3ccccc3[nH]2)cc1 | 17.6 |
| O=C(Cc1ccccc1)N1CCN(CC2CC=CCC2)CC1 (centres unmarked) | -3.05 |
| CCOC(=O)c1ccc(Nc2ncnc3ccc(C)cc23)cc1 | 6.65 |
| COc1ccc2[nH]c3c(NCc4ccco4)ncnc3c2c1 | -18.1 |
| Cc1cccc(OCC(=O)Nc2ccccc2N2CCN(C)CC2)c1 | -51.2 |
| Cc1c(Cl)ccc2c(C(=O)NC(C)c3ccncc3)cc(-c3ccncc3)nc12 (centres unmarked) | -59.3 |
| O=C(Cn1ccsc1=NC(=O)c1ccco1)c1ccccc1 | -6.93 |
| CCN(CC)CCNC(=O)c1cn(CC)c2cc(N3CCN(C(=O)c4ccco4)CC3)c(F)cc2c1=O.Cl | 0.131 |
| CN1CCC(NC(=O)c2cccc(Oc3ccccc3)c2)CC1 | -8.93 |
| Cc1ccc(NC(=S)NCC2CCN(C(C)c3ccccc3)C2)cc1C (centres unmarked) | -44.6 |
| COc1ccc(Cn2nnnc2C(c2cc3cccc(C)c3[nH]c2=O)N2CCN(C)CC2)cc1 (centres unmarked) | 29.6 |
| CCOC(=O)N1CCN(Cc2nnc(-c3ccccc3Cl)o2)CC1.Cl | 11.4 |
